The values that follow come from publication PMC7862700, “An all-to-all approach to the identification of sequence-specific readers for epigenetic DNA modifications on cytosine”.

Common to all, as to test: DAPPL (digital affinity profiling via proximity ligation, sequencing); 10 mM Tris-HCl pH 7.5, 50 mM NaCl, 1 mM DTT, 4% glycerol, room temperature, 30 min; GST-TFs on glutathione beads, 16-mer random dsDNA library, 0.1% formaldehyde crosslink after washing; high values mean tight binding
Settings in all cases: protein: recombinant; tags: N-terminal GST; dsDNA, one strand shown

Test [1] concerns the target T1, ELK1 (Homo sapiens, UniProt P19419 1-428).
T1 sequence: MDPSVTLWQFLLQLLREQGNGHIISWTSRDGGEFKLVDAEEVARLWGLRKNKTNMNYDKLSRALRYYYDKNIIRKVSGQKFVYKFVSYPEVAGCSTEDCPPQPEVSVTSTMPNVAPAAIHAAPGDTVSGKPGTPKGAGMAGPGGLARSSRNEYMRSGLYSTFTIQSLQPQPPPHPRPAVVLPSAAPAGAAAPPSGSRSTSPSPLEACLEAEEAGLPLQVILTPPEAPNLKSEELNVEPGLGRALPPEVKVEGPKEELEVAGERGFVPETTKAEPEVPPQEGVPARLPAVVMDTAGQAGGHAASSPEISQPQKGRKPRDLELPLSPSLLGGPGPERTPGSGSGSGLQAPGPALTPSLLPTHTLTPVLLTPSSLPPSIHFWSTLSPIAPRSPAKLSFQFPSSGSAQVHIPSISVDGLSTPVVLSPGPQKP
In outline: (§1)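 Human transcription factors carrying a GST fusion were produced in yeast, bound to glutathione beads, tagged with DNA barcodes and pooled together with a tag-only sample. Each pool was held with 200 nmole of a random double-stranded 16-mer DNA library in Tris/NaCl/DTT/glycerol buffer for 30 min at room temperature, then washed, crosslinked in 0.1% formaldehyde, proximity-ligated with BsaI/T4 ligase (1 h, 37 °C), PCR-amplified and sequenced on an Illumina NextSeq500. Binding signal is the read frequency of each hexamer for a given factor divided by its frequency in the tag-only sample.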

Test [2] deals with T2, ERG (Homo sapiens, UniProt P11308 1-479).
T2 sequence: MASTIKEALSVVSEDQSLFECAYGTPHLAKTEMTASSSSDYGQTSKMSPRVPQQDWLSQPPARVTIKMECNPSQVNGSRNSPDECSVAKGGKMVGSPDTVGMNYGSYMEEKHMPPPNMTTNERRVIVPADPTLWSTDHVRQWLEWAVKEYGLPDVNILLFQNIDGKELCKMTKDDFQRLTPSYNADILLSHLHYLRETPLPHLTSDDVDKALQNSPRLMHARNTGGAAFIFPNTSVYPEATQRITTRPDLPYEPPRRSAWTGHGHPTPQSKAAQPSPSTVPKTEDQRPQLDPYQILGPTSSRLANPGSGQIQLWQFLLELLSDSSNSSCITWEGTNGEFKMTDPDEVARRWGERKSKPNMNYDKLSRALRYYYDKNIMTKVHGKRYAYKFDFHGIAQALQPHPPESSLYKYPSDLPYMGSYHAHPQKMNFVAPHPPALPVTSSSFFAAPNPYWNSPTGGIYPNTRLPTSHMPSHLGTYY
A digest of the protocol: as §1

Test [3] concerns the target T3, ELK4 (Homo sapiens, UniProt P28324-2 1-405).
T3 sequence: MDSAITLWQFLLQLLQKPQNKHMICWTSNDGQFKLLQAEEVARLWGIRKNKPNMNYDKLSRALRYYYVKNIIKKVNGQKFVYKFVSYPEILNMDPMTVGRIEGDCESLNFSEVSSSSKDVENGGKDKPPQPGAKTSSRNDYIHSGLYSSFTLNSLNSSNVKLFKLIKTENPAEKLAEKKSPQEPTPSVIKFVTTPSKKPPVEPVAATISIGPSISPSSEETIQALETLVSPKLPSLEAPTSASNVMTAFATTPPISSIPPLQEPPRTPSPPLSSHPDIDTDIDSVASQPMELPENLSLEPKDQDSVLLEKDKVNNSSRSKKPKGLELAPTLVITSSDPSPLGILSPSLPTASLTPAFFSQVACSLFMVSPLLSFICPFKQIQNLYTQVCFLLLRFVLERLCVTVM
In outline: as §1

Test [4] concerns the target T4, ELF3 (Homo sapiens, UniProt P78545 1-371).
T4 sequence: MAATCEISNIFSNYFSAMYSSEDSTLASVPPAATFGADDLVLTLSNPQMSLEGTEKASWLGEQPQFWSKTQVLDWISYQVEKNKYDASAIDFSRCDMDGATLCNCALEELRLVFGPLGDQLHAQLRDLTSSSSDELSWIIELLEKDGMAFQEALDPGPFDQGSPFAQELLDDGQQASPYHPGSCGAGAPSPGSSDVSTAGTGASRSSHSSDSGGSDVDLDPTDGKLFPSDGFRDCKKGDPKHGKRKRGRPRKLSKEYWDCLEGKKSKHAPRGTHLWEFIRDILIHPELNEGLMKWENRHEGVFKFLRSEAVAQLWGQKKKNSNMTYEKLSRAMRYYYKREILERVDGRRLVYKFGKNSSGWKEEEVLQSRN
In outline:
as §1

The target in test [5] is CRX (Homo sapiens, UniProt O43186 1-299). A digest of the protocol:
as §1

Test [6] addresses ETV1 (Homo sapiens, UniProt P50549 1-477). In outline: as §1
The target in test [7] is T5, ERF (Homo sapiens, UniProt P50548 1-548).
T5 sequence: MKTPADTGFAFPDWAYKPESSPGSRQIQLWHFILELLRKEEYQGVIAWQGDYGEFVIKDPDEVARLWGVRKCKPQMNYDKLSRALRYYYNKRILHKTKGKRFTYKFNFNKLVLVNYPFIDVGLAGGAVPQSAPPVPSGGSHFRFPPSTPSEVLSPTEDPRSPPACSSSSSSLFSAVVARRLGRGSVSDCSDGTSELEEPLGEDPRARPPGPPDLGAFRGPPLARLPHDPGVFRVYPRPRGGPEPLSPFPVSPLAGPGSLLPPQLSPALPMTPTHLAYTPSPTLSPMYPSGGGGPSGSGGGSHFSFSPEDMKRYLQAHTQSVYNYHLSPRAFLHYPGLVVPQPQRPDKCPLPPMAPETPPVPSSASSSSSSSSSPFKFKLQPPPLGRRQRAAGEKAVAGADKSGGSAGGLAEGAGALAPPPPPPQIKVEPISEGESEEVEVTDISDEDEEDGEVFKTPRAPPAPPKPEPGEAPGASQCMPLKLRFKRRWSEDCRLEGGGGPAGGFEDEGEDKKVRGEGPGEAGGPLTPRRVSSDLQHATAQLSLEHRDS
In outline: as §1

The target of test [8] is T6, SPDEF (Homo sapiens, UniProt O95238 1-335).
T6 sequence: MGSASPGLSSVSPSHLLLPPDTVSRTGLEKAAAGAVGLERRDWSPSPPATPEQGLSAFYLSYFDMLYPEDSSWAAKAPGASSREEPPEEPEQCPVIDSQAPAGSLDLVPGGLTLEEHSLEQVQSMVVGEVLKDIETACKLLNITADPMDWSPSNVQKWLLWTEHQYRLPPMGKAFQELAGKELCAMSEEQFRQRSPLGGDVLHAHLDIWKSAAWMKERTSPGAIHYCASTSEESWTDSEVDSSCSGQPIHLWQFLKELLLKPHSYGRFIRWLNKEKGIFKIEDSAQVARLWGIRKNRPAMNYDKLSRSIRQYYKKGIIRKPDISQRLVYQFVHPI
A digest of the protocol:
as §1

Test [9] has as its target T7, ETV3 (Homo sapiens, UniProt P41162-2 1-143).
T7 sequence: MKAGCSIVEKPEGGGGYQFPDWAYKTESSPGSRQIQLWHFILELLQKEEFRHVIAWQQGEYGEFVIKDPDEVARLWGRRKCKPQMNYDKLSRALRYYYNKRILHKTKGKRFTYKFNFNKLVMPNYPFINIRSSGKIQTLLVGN
In outline: as §1

The target in test [10] is ELF1 (Homo sapiens, UniProt P32519 1-619). A digest of the protocol: as §1
In test [11] the target is T8, EHF (Homo sapiens, UniProt Q9NZC4 1-300).
T8 sequence: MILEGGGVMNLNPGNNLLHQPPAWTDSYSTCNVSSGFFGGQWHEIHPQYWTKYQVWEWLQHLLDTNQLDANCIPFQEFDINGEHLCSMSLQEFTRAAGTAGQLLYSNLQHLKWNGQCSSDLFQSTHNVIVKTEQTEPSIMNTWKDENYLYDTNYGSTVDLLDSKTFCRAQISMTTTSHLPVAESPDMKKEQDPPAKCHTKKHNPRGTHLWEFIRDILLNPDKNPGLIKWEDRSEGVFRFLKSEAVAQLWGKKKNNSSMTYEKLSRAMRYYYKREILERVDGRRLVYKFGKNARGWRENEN
A digest of the protocol: as §1

For test [12], the target named is SPI1 (Homo sapiens, UniProt P17947 1-270). In outline: as §1
Test [13] deals with T9, ELK3 (Homo sapiens, UniProt P41970 1-407).
T9 sequence: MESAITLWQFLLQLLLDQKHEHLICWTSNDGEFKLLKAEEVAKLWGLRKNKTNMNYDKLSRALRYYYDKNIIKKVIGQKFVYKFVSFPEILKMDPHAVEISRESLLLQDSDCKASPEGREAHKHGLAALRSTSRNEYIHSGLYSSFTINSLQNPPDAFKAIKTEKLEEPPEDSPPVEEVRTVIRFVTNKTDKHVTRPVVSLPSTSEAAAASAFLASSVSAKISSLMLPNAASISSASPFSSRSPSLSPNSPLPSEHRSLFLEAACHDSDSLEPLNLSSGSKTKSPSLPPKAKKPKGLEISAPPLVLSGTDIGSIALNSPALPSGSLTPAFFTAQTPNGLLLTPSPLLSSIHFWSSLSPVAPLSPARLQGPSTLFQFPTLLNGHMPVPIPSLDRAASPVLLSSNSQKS
A digest of the protocol: as §1

The target of test [14] is ELF4 (Homo sapiens, UniProt Q99607 1-663). A digest of the protocol:
as §1

Test [15] has as its target T10, ETV2 (Homo sapiens, UniProt O00321 1-342).
T10 sequence: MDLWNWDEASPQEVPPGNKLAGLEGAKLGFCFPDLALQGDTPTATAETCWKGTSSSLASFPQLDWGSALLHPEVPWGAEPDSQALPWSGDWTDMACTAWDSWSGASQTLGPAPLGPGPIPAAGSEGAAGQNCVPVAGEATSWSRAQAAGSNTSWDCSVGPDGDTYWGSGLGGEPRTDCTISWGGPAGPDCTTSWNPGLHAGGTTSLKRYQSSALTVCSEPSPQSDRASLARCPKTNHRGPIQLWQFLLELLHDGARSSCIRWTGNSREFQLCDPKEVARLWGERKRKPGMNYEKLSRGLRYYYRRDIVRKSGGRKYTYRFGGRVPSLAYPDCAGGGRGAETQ
In outline: as §1

Test [16] concerns the target T11, ETV7 (Homo sapiens, UniProt Q9Y603 1-341).
T11 sequence: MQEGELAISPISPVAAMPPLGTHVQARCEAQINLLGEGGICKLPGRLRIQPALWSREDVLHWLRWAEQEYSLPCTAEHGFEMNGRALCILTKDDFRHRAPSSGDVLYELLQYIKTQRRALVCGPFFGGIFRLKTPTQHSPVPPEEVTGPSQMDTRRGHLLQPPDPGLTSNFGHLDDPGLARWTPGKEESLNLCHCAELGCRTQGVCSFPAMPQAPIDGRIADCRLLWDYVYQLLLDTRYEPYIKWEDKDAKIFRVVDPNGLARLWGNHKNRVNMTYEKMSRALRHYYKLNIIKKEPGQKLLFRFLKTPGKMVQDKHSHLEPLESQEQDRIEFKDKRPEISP
A digest of the protocol:
as §1

Sequence of ELF4 (Q99607 whole entry): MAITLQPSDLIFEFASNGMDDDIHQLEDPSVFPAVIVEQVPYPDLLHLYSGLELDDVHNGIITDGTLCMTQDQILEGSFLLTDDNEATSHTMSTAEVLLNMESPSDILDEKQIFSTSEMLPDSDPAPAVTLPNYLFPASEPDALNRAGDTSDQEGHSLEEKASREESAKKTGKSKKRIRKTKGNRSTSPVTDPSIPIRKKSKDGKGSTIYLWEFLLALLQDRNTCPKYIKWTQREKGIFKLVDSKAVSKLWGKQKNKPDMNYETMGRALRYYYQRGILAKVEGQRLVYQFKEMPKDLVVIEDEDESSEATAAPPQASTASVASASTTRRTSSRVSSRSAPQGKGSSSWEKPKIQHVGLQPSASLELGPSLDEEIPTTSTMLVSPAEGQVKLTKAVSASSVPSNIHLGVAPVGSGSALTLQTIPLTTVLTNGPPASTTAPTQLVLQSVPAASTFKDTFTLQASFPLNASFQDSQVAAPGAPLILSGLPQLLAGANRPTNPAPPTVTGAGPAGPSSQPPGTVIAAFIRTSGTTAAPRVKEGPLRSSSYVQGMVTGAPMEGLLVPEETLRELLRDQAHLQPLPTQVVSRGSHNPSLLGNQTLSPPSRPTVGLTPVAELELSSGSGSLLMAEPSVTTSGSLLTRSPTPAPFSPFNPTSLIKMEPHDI
Sequence of CRX (O43186 whole entry): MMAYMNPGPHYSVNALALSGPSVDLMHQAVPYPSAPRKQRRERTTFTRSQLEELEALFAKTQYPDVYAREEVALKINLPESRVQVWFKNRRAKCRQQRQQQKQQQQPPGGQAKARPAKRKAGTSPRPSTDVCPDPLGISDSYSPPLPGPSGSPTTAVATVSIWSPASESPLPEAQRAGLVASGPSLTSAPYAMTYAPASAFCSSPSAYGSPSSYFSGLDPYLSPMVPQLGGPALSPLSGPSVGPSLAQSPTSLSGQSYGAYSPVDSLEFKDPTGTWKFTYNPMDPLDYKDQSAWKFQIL
Sequence of ELF1 (P32519 whole entry): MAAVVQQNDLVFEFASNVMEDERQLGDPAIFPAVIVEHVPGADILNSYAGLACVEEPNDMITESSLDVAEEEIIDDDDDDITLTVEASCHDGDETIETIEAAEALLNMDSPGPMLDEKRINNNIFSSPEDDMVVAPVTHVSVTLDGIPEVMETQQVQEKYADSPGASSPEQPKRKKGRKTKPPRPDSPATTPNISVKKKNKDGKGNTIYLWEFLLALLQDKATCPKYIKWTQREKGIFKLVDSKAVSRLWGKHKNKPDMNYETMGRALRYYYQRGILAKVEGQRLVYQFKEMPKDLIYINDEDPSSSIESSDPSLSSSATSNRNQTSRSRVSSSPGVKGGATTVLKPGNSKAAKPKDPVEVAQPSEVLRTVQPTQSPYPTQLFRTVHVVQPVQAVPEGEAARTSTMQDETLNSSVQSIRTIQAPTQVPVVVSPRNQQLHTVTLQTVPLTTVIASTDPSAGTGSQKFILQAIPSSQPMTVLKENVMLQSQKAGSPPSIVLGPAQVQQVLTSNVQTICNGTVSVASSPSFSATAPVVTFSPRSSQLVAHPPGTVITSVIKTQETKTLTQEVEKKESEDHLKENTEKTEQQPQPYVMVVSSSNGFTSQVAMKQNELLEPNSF
Sequence of ETV1 (P50549 whole entry): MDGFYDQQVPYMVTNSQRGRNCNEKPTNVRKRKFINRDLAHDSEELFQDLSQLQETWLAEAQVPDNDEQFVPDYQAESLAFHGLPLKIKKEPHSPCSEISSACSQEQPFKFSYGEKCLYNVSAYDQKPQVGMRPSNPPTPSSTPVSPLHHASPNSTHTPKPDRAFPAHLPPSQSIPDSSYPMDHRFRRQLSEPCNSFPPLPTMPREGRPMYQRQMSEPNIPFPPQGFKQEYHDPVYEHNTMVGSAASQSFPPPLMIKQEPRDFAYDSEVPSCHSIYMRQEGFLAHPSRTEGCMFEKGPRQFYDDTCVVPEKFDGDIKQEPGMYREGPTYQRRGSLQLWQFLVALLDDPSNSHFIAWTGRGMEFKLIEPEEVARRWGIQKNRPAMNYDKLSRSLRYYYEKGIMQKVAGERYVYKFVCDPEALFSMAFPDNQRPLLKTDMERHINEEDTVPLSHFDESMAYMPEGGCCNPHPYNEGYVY

On to TTGAAG, for which the binding signal is 1.06 fold enrichment (6-mer frequency, TF over GST control) in test [1]; 1.02 fold enrichment (6-mer frequency, TF over GST control) in [2]; 1.09 fold enrichment (6-mer frequency, TF over GST control) in test [3]; 1.07 fold enrichment (6-mer frequency, TF over GST control) in [4]; 1.03 fold enrichment (6-mer frequency, TF over GST control) in test [5]; 1.01 fold enrichment (6-mer frequency, TF over GST control) in test [6]. In addition, the binding signal is 1.01 fold enrichment (6-mer frequency, TF over GST control) in [7]; 1.03 fold enrichment (6-mer frequency, TF over GST control) in test [8]; 1.02 fold enrichment (6-mer frequency, TF over GST control) in test [9].

ATAGTG: in test [3], the binding signal was 1.06 fold enrichment (6-mer frequency, TF over GST control).

In the case of TAACGT, the binding signal in [1] is 1.02 fold enrichment (6-mer frequency, TF over GST control); in [10], 1.01 fold enrichment (6-mer frequency, TF over GST control); in test [11], 1.02 fold enrichment (6-mer frequency, TF over GST control); in [12], 1.03 fold enrichment (6-mer frequency, TF over GST control); in [13] it was 1.08 fold enrichment (6-mer frequency, TF over GST control); in [14], 1.01 fold enrichment (6-mer frequency, TF over GST control). The binding signal was 1.06 fold enrichment (6-mer frequency, TF over GST control) in test [3]; 1.02 fold enrichment (6-mer frequency, TF over GST control) in [15]; 1.06 fold enrichment (6-mer frequency, TF over GST control) in test [4]; 1.16 fold enrichment (6-mer frequency, TF over GST control) in [5]; 1.07 fold enrichment (6-mer frequency, TF over GST control) in test [7]; 1.05 fold enrichment (6-mer frequency, TF over GST control) in test [8]. Also, the binding signal was 1.01 fold enrichment (6-mer frequency, TF over GST control) in [16] and 1.04 fold enrichment (6-mer frequency, TF over GST control) in [9].

For the sequence AACAGA, the binding signal in [11] was 1.06 fold enrichment (6-mer frequency, TF over GST control); in test [14] it was 1.02 fold enrichment (6-mer frequency, TF over GST control); in test [3] it was 1.1 fold enrichment (6-mer frequency, TF over GST control); in test [15], 1.01 fold enrichment (6-mer frequency, TF over GST control); in test [16] it was 1.02 fold enrichment (6-mer frequency, TF over GST control); in [9], 1.01 fold enrichment (6-mer frequency, TF over GST control).
